40 compounds from PubChem BioAssay AID489008 (National Center for Advancing Translational Sciences (NCATS), 2010) can be followed below.

Results filed as inconclusive are left out. Activity calls are given as the source filed them. Calls come from the whole dose curve; as a rule, active = well fitted inhibition curve with a large enough effect; inconclusive = small, poorly fitted or top-dose-only effect; inactive = flat fitted curve, though single readings scatter.
Potency is the fitted concentration of half-maximal effect.

Chain of Ferritin light chain (Equus caballus) (P02791 2-175 limits assumed): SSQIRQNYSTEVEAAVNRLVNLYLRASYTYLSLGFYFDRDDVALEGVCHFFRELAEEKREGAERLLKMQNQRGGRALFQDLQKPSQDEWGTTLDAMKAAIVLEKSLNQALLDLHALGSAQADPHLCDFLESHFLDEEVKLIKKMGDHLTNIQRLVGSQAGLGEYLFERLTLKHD

This test concerns the target Ferritin light chain (Equus caballus) (UniProt P02791). Nature of the test: Confirmation Assay for Identification of Novel General Anesthetics. Note: nearly all actives have a fitted effect of over 40% in size. The conditions noted are these: apoferritin 1-aminoanthracene fluorescence displacement. The text has this: Anesthetic development has remained a largely empirical process. There are growing concerns about the cognitive effects of known general anesthetics and acceleration of the onset of neurodegenerative disease. The compounds' toxicity and multiple specific binding targets in the mammalian brain [4] has made them less attractive as drug leads. In this assay, a GABAergic mimetic model system, apoferritin and a profluorescent 1-aminoanthracene ligand (1-AMA), was used to construct a competitive binding assay for identification of novel general anesthetics. The assay was validated for 1-AMA using other known anesthetics, such as isoflurane (CID:3763) and propofol (CID: 4943), [6]. This particular BioAssay is a confirmation of followup compounds from primary screen AID:485281.
[1] S.L. Bianchi, T. Tran, C. Liu, S. Lin, Y. Li, J.M. Keller, R.G. Eckenhoff, and M.F. Eckenhoff, Brain and behavior changes in 12-month-old Tg2576 and nontransgenic mice exposed to anesthetics. Neurobiol Aging 29 (2008) 1002-10.
[2] Z. Xie, Y. Dong, U. Maeda, R.D. Moir, W. Xia, D.J. Culley, G. Crosby, and R.E. Tanzi, The inhalation anesthetic isoflurane induces a vicious cycle of apoptosis and amyloid beta-protein accumulation. J Neurosci 27 (2007) 1247-54.
[3] P. Honegger, and J.M. Matthieu, Selective toxicity of the general anesthetic propofol for GABAergic neurons in rat brain cell cultures. J Neurosci Res 45 (1996) 631-6.
[4] M.F. Eckenhoff, K. Chan, and R.G. Eckenhoff, Multiple specific binding targets for inhaled anesthetics in the mammalian brain. J Pharmacol Exp Ther 300 (2002) 172-9.
[5] C.A. Butts, J. Xi, G. Brannigan, A.A. Saad, S.P. Venkatachalan, R.A. Pearce, M.L. Klein, R.G. Eckenhoff, and I.J. Dmochowski, Identification of a fluorescent general anesthetic, 1-aminoanthracene. Proc Natl Acad Sci U S A 106 (2009) 6501-6.
[6] W.A. Lea, J. Xi, A. Jadhav, L. Lu, C.P. Austin, A. Simeonov, and R.G. Eckenhoff, A high-throughput approach for identification of novel general anesthetics. PLoS One 4 (2009) e7150.
Source: NIH Chemical Genomics Center [NCGC]
Assay Submitter: Roderic Eckenhoff, University of Pennsylvania
Screening Center PI: Christopher P. Austin, NIH
Probe Development: NIH Chemical Genomics Center [NCGC]
Three uL of reagents (free 1-AMA (50% saturated solution of 1-aminoanthracene
in PBS) in columns 3, 4 as negative control and 1-AMA/apoferritin mixture (10 uM horse-spleen apoferritin in 50% saturated 1-aminoanthracene in PBS) in columns 1, 2, 5-48) was dispensed into 1536-well Greiner black assay plates. Compounds (23 nL) were transferred via Kalypsys pintool equipped with 1,536-pin array (10 nL slotted pins, V&P Scientific, San Diego, CA). Titration of the positive control, propofol, were delivered via pin transfer from separate control plates to the 2nd column of each assay plate. The starting concentration of the control, dissolved in DMSO, was at 160 mM, followed by two-fold dilution points in duplicate, for a total of 16 concentrations. The plates were incubated for 10 min at room temperature, and then read on an EnVision HTS multilabel reader (Perkin-Elmer, Waltham, MA) (end point read, 3 min/plate) using Fura2 BFP excitation filter (380 nm, bandwidth 10 nm) and fluorescein emission filter (535 nm, bandwidth 25 nm) set. A LANCE/DELFIA dichroic mirror with a cutoff wavelength at 400 nm was used to maximize signal accuracy and strength. Vehicle-only plates, with DMSO being pin-transferred to the entire column 5-48 compound area, were inserted uniformly at the beginning and the end of each library in order to monitor for and record any shifts in the background. Activity was computed as the normalized fluorescence response relative to free 1-AMA and 1-AMA/apoferritin complex values. Concentration-effect relationships were derived by using curve fitting algorithms developed in-house (http://ncgc.nih.gov/pub/openhts/). […]
For the compound `O=C(Cc1cccc2ccccc12)N1CCCc2ccccc21`, the Potency was 17.8 µM (active).

With `Nc1nc(SCC(=O)C23CC4CC(CC(C4)C2)C3)n[nH]1`, the Potency was 7.08 µM (active).

Take `CC1(C)CC(=O)c2c(Cc3ccccc3)noc2C1`: the Potency is 14.1 µM (active).

In the case of `Cc1ccc(NC(=O)c2ccccc2)cc1OC(=O)c1ccccc1`, the Potency was 28.2 µM (active).

For the compound `Cc1ccc(O)c(Sc2cc(C)ccc2O)c1`, the Potency was 7.94 µM (active).

In the case of `CC(NC(=O)c1ccc(Br)o1)C1CC2CCC1C2` (stereo not given), the Potency was 8.91 µM (active).

`CC(C)CCNC(=O)CN1N=C(c2ccc(Cl)cc2)CCC1=O`: the Potency was 5.19 µM (active).

As for `CCCCCc1ccc(C2=NNC(=O)CC2)cc1`, the Potency is 28.2 µM (active).

Consider `Nc1ccc2nc(SCc3cccc(F)c3)sc2c1`, for which the Potency is 28.2 µM (active).

`Cc1csc(SCC(=O)NC23CC4CC(CC(C4)C2)C3)n1`: the Potency was 15.8 µM (active).

Turning to `O=C(CSc1ccccn1)C12CC3CC(CC(C3)C1)C2`, the Potency was 6.31 µM (active).

As to `Cc1ccc(C2=NN(CC(=O)NCc3cccs3)C(=O)CC2)cc1`, the Potency is 7.08 µM (active).

Take `O=c1sc2ccccc2c(=O)n1Cc1ccccc1F`: the Potency was 8.91 µM (active).

For the compound `Clc1ccc(NCc2ccsc2)cc1`, the Potency is 25.1 µM (active).

On to `Cc1cc(N2CC(C(=O)Nc3nccs3)CC2=O)ccc1C(C)C` (stereo not given), for which the Potency is 14.1 µM (active).

For `O=C(Cc1ccccc1)N1CCc2ccccc21`, the Potency is 14.1 µM (active).

As to `O=C(NC1CCCCC1)N1CCCCCCC1`, the Potency is 14.1 µM (active).

For `COC1CCCCC1Nc1cc(C)cc(C)c1` (stereo not given), the Potency is 31.6 µM (active).

As to `CC1Cc2ccccc2N1C(=O)CSc1nnnn1C` (stereo not given), the Potency was 28.2 µM (active).

`COc1ccccc1OCC(=O)N1CCCCCCC1`: the Potency was 12.6 µM (active).

Consider `CC1CCCCC1NC(=O)COC(=O)c1ccc(N(C)C)cc1` (stereo not given), for which the Potency is 11.2 µM (active).

With `CC(C)(Nc1ccccc1)C(=O)c1ccccc1`, the Potency is 12.6 µM (active).

For `COc1cccc(NC(=O)Nc2nc(SC(C)(C)C)ns2)c1`, the Potency is 10 µM (active).

With `O=C(Nc1cccc(F)c1)N1CCCCCC1`, the Potency was 12.6 µM (active).

Take `COc1ccccc1CC(=O)Nc1cc(Cl)ccc1O`: the Potency was 17.8 µM (active).

Turning to `COc1cccc(CNc2ccc(F)c(Cl)c2)c1`, the Potency was 7.94 µM (active).

As to `CNc1nc(C23CC4CC(CC(C4)C2)C3)cs1`, the Potency is 15.8 µM (active).

As to `Cc1ncsc1CCOC(=O)C12CC3CC(CC(C3)C1)C2`, the Potency was 15.8 µM (active).

With `O=C(CN1CCCC1)Nc1ccc(OCc2ccccc2)cc1`, the Potency was 15.8 µM (active).

Turning to `O=C(CSCc1ccccc1)Nc1cc([N+](=O)[O-])ccc1F`, the Potency is 31.6 µM (active).

`Cc1ccc(C2=NN(CC(=O)NC(C)c3ccccc3)C(=O)CC2)cc1` (stereo not given): the Potency is 31.6 µM (active).

As to `Nc1cc(Cl)ccc1Oc1ccc2ccccc2c1`, the Potency was 15.8 µM (active).

For `Cc1ccc(-c2ccc(=O)n(CC(=O)NCCc3ccccc3)n2)cc1`, the Potency is 6.31 µM (active).

On to `Cc1cc(C)n2nc(CC(=O)NC3CCCCCCC3)nc2n1`, for which the Potency was 10 µM (active).

With `O=C(COc1ccccc1)N1CCCCCCC1`, the Potency was 12.6 µM (active).

Turning to `CCC1CCCCN1S(=O)(=O)Cc1ccccc1Cl` (stereo not given), the Potency was 15.8 µM (active).

In the case of `COc1ccccc1-c1cn(C(C)(C)C)nc1C`, the Potency was 14.1 µM (active).

With `Cc1cc(S(=O)(=O)NCCc2ccccc2)c(C)s1`, the Potency is 15.8 µM (active).

On to `Oc1ccc(C(=S)N2CCCCCC2)cc1`, for which the Potency is 14.1 µM (active).

On to `COc1ccc(-c2ccc(=O)n(CC(=O)NCc3ccco3)n2)cc1`, for which the Potency was 14.1 µM (active).
